# Measurements as given in PMC7862700, “An all-to-all approach to the identification of sequence-specific readers for epigenetic DNA modifications on cytosine”.
# Legend:
# Experiment in all cases: DAPPL (digital affinity profiling via proximity ligation, sequencing); 10 mM Tris-HCl pH 7.5, 50 mM NaCl, 1 mM DTT, 4% glycerol, room temperature, 30 min; GST-TFs on glutathione beads, 16-mer random dsDNA library, 0.1% formaldehyde crosslink after washing; high values mean tight binding
# FLI1 = molecular target: T1, FLI1 (Homo sapiens, UniProt Q01543 1-452); conditions: protein: recombinant; tags: N-terminal GST; dsDNA, one strand shown
# T1 sequence: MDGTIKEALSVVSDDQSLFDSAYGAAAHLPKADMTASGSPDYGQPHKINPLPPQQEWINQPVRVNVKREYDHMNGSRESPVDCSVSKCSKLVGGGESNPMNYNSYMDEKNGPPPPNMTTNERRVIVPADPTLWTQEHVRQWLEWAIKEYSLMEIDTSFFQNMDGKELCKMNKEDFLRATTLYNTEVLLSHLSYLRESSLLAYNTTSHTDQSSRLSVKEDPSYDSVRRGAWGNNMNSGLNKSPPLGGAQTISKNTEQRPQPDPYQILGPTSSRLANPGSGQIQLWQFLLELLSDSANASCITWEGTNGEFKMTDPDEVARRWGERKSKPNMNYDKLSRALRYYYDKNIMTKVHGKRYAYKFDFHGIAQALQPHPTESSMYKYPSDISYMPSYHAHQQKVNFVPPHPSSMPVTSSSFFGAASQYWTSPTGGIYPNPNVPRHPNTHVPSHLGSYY
# Procedure, shortened: (§1)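 Pools of DNA-barcoded human transcription factors, expressed in yeast as GST fusions on glutathione beads and combined with a tag-only sample, were incubated with 200 nmole of a 16-mer random double-stranded DNA library. Incubation took 30 min at room temperature in Tris/NaCl/DTT/glycerol buffer and was followed by washing, 0.1% formaldehyde crosslinking, proximity ligation (BsaI/T4 ligase, 1 h, 37 °C), PCR amplification and sequencing on an Illumina NextSeq500. Binding signal is the ratio of a hexamer's read frequency for a factor to its frequency for the tag-only sample.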
# ELK1 = molecular target: T2, ELK1 (Homo sapiens, UniProt P19419 1-428); conditions: protein: recombinant; tags: N-terminal GST; dsDNA, one strand shown
# T2 sequence: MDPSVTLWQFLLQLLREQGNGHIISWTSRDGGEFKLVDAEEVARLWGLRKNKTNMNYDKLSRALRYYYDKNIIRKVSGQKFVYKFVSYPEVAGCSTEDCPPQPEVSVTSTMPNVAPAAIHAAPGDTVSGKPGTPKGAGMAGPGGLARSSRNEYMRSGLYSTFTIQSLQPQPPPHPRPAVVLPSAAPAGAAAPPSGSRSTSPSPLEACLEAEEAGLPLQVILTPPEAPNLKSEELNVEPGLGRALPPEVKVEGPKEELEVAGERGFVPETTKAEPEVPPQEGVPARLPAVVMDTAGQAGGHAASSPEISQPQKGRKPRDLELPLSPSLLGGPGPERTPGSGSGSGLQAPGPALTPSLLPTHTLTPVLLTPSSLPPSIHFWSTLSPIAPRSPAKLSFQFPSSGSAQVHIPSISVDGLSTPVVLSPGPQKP
# Procedure, shortened: as §1
# GABPA = molecular target: T3, GABPA (Homo sapiens, UniProt Q06546 1-454); conditions: protein: recombinant; tags: N-terminal GST; dsDNA, one strand shown
# T3 sequence: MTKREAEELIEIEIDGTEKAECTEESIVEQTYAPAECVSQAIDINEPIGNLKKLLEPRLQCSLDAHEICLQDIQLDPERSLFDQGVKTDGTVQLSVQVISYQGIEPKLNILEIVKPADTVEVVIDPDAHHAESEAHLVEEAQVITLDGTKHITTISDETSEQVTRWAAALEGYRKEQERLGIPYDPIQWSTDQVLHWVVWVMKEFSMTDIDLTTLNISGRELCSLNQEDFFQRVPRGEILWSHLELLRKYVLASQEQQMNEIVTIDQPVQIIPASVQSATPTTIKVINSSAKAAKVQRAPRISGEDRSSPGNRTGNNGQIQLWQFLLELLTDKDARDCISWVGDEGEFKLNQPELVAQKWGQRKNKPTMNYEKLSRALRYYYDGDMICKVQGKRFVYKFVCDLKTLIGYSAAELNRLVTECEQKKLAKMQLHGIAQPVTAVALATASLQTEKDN
# Procedure, shortened: as §1
# ERG = molecular target: T4, ERG (Homo sapiens, UniProt P11308 1-479); conditions: protein: recombinant; tags: N-terminal GST; dsDNA, one strand shown
# T4 sequence: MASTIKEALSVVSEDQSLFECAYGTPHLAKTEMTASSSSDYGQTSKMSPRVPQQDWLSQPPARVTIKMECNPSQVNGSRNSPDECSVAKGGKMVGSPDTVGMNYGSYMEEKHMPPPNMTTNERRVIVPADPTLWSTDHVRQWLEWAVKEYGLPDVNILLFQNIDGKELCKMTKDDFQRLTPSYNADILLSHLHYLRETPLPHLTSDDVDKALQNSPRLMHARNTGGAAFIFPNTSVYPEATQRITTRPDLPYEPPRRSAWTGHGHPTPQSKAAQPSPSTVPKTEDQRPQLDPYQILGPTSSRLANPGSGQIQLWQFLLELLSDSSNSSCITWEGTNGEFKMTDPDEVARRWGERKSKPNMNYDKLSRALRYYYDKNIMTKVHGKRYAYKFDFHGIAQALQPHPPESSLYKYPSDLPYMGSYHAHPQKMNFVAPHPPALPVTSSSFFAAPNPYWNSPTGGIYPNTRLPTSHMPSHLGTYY
# Procedure, shortened: as §1
# ELF1 = ELF1 (Homo sapiens, UniProt P32519 1-619); conditions: protein: recombinant; tags: N-terminal GST; dsDNA, one strand shown
# ELF1, sequence (P32519 whole entry): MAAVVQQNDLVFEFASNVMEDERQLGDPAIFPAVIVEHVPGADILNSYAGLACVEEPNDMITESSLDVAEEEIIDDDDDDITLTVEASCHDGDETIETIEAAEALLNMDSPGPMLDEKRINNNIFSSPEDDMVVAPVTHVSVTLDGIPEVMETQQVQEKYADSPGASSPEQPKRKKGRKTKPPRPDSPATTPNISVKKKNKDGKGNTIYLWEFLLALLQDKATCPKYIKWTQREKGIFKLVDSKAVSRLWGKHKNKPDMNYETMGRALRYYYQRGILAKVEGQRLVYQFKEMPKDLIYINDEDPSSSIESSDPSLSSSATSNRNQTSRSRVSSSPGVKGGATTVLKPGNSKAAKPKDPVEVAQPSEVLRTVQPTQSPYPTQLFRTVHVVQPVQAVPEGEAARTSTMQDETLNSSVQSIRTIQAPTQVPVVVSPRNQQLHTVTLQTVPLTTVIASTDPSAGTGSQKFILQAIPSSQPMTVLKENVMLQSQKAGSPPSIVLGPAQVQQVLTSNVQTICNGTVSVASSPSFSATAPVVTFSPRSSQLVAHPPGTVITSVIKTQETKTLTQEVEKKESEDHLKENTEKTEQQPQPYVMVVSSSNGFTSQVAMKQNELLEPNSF
# Procedure, shortened: as §1
# EHF = molecular target: T5, EHF (Homo sapiens, UniProt Q9NZC4 1-300); conditions: protein: recombinant; tags: N-terminal GST; dsDNA, one strand shown
# T5 sequence: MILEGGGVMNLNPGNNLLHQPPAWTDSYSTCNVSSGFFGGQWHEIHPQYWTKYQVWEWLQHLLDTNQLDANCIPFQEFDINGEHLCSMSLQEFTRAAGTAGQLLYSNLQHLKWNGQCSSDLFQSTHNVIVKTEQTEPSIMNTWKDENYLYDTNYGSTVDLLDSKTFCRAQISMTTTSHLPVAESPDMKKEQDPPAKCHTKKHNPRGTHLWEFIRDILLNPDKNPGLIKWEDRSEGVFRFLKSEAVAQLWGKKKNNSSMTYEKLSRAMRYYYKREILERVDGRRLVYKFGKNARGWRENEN
# Procedure, shortened: as §1
# SPI1 = SPI1 (Homo sapiens, UniProt P17947 1-270); conditions: protein: recombinant; tags: N-terminal GST; dsDNA, one strand shown
# Procedure, shortened: as §1
# SPIB = SPIB (Homo sapiens, UniProt Q01892 1-262); conditions: protein: recombinant; tags: N-terminal GST; dsDNA, one strand shown
# SPIB, sequence (Q01892 whole entry): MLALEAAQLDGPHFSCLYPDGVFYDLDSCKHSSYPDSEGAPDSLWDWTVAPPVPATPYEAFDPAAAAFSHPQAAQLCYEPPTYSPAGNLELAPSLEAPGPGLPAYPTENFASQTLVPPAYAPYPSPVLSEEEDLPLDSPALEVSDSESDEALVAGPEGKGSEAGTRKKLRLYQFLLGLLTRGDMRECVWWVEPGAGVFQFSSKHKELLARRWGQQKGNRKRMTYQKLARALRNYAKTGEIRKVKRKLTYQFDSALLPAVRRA
# Procedure, shortened: as §1
# ELK3 = molecular target: T6, ELK3 (Homo sapiens, UniProt P41970 1-407); conditions: protein: recombinant; tags: N-terminal GST; dsDNA, one strand shown
# T6 sequence: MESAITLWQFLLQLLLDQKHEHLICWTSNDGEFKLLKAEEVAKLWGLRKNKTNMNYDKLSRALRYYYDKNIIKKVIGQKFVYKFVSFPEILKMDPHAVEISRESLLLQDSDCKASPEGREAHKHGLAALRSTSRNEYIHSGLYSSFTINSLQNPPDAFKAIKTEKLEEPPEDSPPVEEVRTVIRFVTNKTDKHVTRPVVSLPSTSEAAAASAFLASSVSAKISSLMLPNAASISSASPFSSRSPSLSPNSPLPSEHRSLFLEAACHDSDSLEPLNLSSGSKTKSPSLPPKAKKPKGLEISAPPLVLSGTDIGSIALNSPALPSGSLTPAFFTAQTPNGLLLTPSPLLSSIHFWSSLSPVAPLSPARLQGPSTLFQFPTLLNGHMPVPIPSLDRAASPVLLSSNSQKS
# Procedure, shortened: as §1
# FEV = molecular target: T7, FEV (Homo sapiens, UniProt Q99581 1-238); conditions: protein: recombinant; tags: N-terminal GST; dsDNA, one strand shown
# T7 sequence: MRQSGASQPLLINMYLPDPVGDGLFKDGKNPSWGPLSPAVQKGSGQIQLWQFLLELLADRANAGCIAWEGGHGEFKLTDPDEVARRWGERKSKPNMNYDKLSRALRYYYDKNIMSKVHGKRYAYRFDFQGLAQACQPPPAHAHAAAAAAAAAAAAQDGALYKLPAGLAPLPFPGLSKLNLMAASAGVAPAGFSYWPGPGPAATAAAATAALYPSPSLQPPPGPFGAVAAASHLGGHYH
# Procedure, shortened: as §1
# ETV5 = ETV5 (Homo sapiens, UniProt P41161 1-510); conditions: protein: recombinant; tags: N-terminal GST; dsDNA, one strand shown
# ETV5, sequence (P41161 whole entry): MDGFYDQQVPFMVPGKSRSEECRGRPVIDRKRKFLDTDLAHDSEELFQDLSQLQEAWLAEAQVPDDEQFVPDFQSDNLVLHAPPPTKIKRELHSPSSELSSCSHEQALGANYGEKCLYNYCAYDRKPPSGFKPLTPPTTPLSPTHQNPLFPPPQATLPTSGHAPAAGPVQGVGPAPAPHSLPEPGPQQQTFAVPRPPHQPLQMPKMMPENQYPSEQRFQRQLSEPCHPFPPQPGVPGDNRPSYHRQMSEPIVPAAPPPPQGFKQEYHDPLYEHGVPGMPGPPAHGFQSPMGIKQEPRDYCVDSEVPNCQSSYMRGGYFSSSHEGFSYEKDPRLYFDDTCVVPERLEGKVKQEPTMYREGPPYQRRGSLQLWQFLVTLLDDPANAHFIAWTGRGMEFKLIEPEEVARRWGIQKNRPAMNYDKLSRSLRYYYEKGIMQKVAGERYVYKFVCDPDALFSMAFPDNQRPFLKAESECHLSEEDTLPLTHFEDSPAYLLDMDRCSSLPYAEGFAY
# Procedure, shortened: as §1
# HSF1 = HSF1 (Homo sapiens, UniProt Q00613 1-529); conditions: protein: recombinant; tags: N-terminal GST; chain copies: 3; dsDNA, one strand shown
# HSF1, sequence (Q00613 whole entry): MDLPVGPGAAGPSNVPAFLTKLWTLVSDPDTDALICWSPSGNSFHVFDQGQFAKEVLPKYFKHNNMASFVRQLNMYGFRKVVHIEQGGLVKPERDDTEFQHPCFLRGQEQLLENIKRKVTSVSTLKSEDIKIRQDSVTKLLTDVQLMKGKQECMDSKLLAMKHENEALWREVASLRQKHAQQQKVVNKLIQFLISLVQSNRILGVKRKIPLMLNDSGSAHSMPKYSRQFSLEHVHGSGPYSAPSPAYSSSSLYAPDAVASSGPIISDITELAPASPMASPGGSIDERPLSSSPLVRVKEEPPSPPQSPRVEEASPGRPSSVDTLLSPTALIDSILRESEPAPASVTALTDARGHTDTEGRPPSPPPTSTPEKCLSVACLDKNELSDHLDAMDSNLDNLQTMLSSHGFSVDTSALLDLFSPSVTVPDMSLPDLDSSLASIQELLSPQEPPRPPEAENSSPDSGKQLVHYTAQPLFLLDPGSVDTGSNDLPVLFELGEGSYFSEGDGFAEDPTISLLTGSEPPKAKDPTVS
# Procedure, shortened: as §1
# SPIC = molecular target: T8, SPIC (Homo sapiens, UniProt Q8N5J4 1-248); conditions: protein: recombinant; tags: N-terminal GST; dsDNA, one strand shown
# T8 sequence: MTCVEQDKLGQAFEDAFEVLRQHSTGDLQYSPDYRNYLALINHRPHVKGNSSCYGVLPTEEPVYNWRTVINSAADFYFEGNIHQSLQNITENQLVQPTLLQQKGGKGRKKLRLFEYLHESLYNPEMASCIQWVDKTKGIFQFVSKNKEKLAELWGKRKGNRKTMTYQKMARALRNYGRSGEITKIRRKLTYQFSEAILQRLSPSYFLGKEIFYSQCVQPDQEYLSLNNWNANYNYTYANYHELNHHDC
# Procedure, shortened: as §1
# ELF4 = ELF4 (Homo sapiens, UniProt Q99607 1-663); conditions: protein: recombinant; tags: N-terminal GST; dsDNA, one strand shown
# ELF4, sequence (Q99607 whole entry): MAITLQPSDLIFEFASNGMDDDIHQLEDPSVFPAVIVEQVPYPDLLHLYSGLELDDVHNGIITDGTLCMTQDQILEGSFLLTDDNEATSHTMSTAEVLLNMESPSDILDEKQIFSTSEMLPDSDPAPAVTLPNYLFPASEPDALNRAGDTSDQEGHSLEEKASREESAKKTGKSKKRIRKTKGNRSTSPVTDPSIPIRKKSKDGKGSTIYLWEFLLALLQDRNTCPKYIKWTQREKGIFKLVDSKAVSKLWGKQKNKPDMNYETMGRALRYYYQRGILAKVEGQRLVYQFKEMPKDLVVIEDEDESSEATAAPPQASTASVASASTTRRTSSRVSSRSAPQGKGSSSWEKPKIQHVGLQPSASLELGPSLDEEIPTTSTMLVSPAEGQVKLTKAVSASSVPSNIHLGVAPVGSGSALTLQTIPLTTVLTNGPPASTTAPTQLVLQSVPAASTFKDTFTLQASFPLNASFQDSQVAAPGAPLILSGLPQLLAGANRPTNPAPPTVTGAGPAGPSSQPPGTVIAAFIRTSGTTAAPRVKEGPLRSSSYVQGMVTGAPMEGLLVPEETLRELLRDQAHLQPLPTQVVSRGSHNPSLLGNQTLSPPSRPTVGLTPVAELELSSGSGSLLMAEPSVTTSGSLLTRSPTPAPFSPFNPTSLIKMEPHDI
# Procedure, shortened: as §1
# ELK4 = molecular target: T9, ELK4 (Homo sapiens, UniProt P28324-2 1-405); conditions: protein: recombinant; tags: N-terminal GST; dsDNA, one strand shown
# T9 sequence: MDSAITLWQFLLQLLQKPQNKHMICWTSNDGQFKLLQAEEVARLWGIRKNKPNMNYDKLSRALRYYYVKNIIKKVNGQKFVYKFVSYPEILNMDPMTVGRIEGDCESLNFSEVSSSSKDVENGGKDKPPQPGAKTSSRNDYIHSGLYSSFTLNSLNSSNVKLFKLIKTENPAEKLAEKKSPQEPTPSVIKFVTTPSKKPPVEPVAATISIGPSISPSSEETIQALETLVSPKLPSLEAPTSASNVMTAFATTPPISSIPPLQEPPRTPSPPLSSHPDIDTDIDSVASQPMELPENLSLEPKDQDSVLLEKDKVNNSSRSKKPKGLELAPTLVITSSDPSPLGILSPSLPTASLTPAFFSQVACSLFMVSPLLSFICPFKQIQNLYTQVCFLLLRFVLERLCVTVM
# Procedure, shortened: as §1
# ETV2 = molecular target: T10, ETV2 (Homo sapiens, UniProt O00321 1-342); conditions: protein: recombinant; tags: N-terminal GST; dsDNA, one strand shown
# T10 sequence: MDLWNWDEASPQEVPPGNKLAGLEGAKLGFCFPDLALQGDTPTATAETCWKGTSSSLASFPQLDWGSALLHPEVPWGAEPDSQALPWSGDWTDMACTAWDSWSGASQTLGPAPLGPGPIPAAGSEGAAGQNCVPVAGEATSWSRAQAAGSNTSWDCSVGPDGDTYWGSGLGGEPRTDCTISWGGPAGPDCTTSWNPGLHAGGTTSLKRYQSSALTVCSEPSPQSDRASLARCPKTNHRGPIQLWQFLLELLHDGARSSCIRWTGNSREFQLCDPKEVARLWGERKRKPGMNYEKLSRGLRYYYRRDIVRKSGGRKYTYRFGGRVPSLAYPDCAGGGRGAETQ
# Procedure, shortened: as §1
# ELF3 = molecular target: T11, ELF3 (Homo sapiens, UniProt P78545 1-371); conditions: protein: recombinant; tags: N-terminal GST; dsDNA, one strand shown
# T11 sequence: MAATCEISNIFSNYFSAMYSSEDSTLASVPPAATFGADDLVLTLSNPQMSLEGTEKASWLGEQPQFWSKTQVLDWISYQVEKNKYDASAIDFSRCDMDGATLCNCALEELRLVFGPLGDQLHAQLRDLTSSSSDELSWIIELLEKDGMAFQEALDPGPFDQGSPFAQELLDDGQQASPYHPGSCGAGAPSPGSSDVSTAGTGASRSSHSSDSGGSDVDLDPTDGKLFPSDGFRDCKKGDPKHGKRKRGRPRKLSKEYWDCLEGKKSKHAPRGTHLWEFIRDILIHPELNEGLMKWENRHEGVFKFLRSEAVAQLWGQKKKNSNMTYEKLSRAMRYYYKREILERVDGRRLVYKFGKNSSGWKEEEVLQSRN
# Procedure, shortened: as §1
# CRX = CRX (Homo sapiens, UniProt O43186 1-299); conditions: protein: recombinant; tags: N-terminal GST; dsDNA, one strand shown
# CRX, sequence (O43186 whole entry): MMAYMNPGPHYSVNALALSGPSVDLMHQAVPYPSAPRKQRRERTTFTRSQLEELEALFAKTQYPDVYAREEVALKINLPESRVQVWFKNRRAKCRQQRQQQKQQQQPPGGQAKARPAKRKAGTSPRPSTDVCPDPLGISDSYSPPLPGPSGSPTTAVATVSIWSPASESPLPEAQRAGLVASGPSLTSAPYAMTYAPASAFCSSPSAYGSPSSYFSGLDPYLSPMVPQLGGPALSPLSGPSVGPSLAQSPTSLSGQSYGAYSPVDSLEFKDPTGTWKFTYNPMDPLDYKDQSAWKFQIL
# Procedure, shortened: as §1
# ETV1 = ETV1 (Homo sapiens, UniProt P50549 1-477); conditions: protein: recombinant; tags: N-terminal GST; dsDNA, one strand shown
# ETV1, sequence (P50549 whole entry): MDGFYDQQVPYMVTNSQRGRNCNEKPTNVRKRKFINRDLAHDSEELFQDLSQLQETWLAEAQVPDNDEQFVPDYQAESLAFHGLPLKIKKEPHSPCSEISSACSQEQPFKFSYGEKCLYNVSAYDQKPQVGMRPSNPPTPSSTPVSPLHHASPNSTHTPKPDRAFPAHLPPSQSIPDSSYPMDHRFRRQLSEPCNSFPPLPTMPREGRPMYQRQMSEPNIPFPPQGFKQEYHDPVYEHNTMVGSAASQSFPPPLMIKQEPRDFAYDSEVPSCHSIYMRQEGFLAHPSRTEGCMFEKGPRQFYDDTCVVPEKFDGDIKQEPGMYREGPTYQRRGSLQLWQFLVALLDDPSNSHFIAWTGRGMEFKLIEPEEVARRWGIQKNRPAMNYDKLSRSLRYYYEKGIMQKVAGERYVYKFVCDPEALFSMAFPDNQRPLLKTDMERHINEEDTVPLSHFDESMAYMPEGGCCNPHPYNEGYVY
# Procedure, shortened: as §1
sequence,measurement,setting,value
CTCCGG,binding signal,FLI1,"1.45 fold enrichment (6-mer frequency, TF over GST control)"
same,binding signal,ELK1,"1.58 fold enrichment (6-mer frequency, TF over GST control)"
same,binding signal,GABPA,"1.68 fold enrichment (6-mer frequency, TF over GST control)"
same,binding signal,ERG,"1.64 fold enrichment (6-mer frequency, TF over GST control)"
same,binding signal,ELF1,"1.52 fold enrichment (6-mer frequency, TF over GST control)"
same,binding signal,EHF,"1.58 fold enrichment (6-mer frequency, TF over GST control)"
same,binding signal,SPI1,"1.43 fold enrichment (6-mer frequency, TF over GST control)"
same,binding signal,SPIB,"1.54 fold enrichment (6-mer frequency, TF over GST control)"
same,binding signal,ELK3,"1.6 fold enrichment (6-mer frequency, TF over GST control)"
same,binding signal,FEV,"2 fold enrichment (6-mer frequency, TF over GST control)"
same,binding signal,ETV5,"1.58 fold enrichment (6-mer frequency, TF over GST control)"
same,binding signal,HSF1,"1.18 fold enrichment (6-mer frequency, TF over GST control)"
same,binding signal,SPIC,"1.92 fold enrichment (6-mer frequency, TF over GST control)"
same,binding signal,ELF4,"1.56 fold enrichment (6-mer frequency, TF over GST control)"
same,binding signal,ELK4,"1.58 fold enrichment (6-mer frequency, TF over GST control)"
same,binding signal,ETV2,"1.48 fold enrichment (6-mer frequency, TF over GST control)"
same,binding signal,ELF3,"1.39 fold enrichment (6-mer frequency, TF over GST control)"
same,binding signal,CRX,"1.02 fold enrichment (6-mer frequency, TF over GST control)"
same,binding signal,ETV1,"1.64 fold enrichment (6-mer frequency, TF over GST control)"
